“And” between values parts separate entries of the source, which are not always exact repeats. Identical values can stand only once. The campaign covered roughly 5,500 compounds. About 2,000 (36%) were called active. Inconclusive results (about 18%) are left out. No stated cut-off is given here; in the data, active means normalized growth mostly below about 0.91 (no sharp cut-off); inconclusive means no clear call, values can overlap the other calls; inactive means mostly above about 0.92. Some of the results follow.
Assay: chemical genetic growth profiling, strain panel (AID 1159580);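 further: tested at 20 µM; growth read once vehicle control cultures reached saturation at 30 °C; 1 = growth at the plate median or of vehicle wells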
Settings: growth OD

Measured: normalized growth

COc1ccc2c(=O)c(OC)c(-c3ccccc3)oc2c1
0.646 (active) and 0.936 (inactive): S. cerevisiae deletion strains, locus YHR030C, strain SLT2, stronger effect = lower value
0.454 (active) and 0.941 (inactive): S. cerevisiae deletion strains, locus YJL095W, strain BCK1, stronger effect = lower value
active: S. cerevisiae deletion strains, locus YBR021W, strain FUR4, stronger effect = lower value 0.758 | S. cerevisiae deletion strains, locus YDL035C, strain GPR1, stronger effect = lower value 0.83 | S. cerevisiae deletion strains, locus YDL074C, strain BRE1, stronger effect = lower value 0.713 | S. cerevisiae deletion strains, locus YDL101C, strain DUN1, stronger effect = lower value 0.855 | S. cerevisiae deletion strains, locus YDL192W, strain arf1, stronger effect = lower value 0.829 | S. cerevisiae deletion strains, locus YDR101C, strain arx1, stronger effect = lower value 0.855 | S. cerevisiae deletion strains, locus YDR162C, strain NBP2, stronger effect = lower value 0.68 | S. cerevisiae deletion strains, locus YDR318W, strain mcm21, stronger effect = lower value 0.863 | S. cerevisiae deletion strains, locus YDR502C, strain sam2, stronger effect = lower value 0.836 | S. cerevisiae deletion strains, locus YEL061C, strain CIN8, stronger effect = lower value 0.891 | S. cerevisiae deletion strains, locus YER155C, strain BEM2, stronger effect = lower value 0.893 | S. cerevisiae deletion strains, locus YER167W, strain BCK2, stronger effect = lower value 0.858 | S. cerevisiae deletion strains, locus YGL086W, strain mad1, stronger effect = lower value 0.867 | S. cerevisiae deletion strains, locus YGL248W, strain PDE1, stronger effect = lower value 0.831 | S. cerevisiae deletion strains, locus YGR078C, strain PAC10, stronger effect = lower value 0.743 | S. cerevisiae deletion strains, locus YGR135W, strain pre9, stronger effect = lower value 0.754 | S. cerevisiae deletion strains, locus YGR229C, strain SMI1, stronger effect = lower value 0.477 | S. cerevisiae deletion strains, locus YGR252W, strain gcn5, stronger effect = lower value 0.582 | S. cerevisiae deletion strains, locus YHR129C, strain ARP1, stronger effect = lower value 0.858 | S. cerevisiae deletion strains, locus YHR200W, strain rpn10, stronger effect = lower value 0.892 | S. cerevisiae deletion strains, locus YIL066C, strain RNR3, stronger effect = lower value 0.771 | S. cerevisiae deletion strains, locus YJL187C, strain SWE1 (second series), stronger effect = lower value 0.859 | S. cerevisiae deletion strains, locus YJR043C, strain POL32, stronger effect = lower value 0.797 | S. cerevisiae deletion strains, locus YKR001C, strain vps1, stronger effect = lower value 0.848 | S. cerevisiae deletion strains, locus YLR058C, strain SHM2, stronger effect = lower value 0.888 | S. cerevisiae deletion strains, locus YLR268W, strain sec22, stronger effect = lower value 0.866 | S. cerevisiae deletion strains, locus YLR330W, strain CHS5, stronger effect = lower value 0.752 | S. cerevisiae deletion strains, locus YLR342W, strain FKS1 (second series), stronger effect = lower value 0.723 | S. cerevisiae deletion strains, locus YLR371W, strain rom2, stronger effect = lower value 0.794 | S. cerevisiae deletion strains, locus YLR418C, strain cdc73, stronger effect = lower value 0.532 | S. cerevisiae deletion strains, locus YML032C, strain rad52, stronger effect = lower value 0.723 | S. cerevisiae deletion strains, locus YMR078C, strain ctf18, stronger effect = lower value 0.893 | S. cerevisiae deletion strains, locus YMR223W, strain ubp8, stronger effect = lower value 0.845 | S. cerevisiae deletion strains, locus YMR263W, strain SAP30, stronger effect = lower value 0.845 | S. cerevisiae deletion strains, locus YNL067W, strain RPL9B, stronger effect = lower value 0.856 | S. cerevisiae deletion strains, locus YNL233W, strain BNI4, stronger effect = lower value 0.717 | S. cerevisiae deletion strains, locus YNL298W, strain CLA4, stronger effect = lower value 0.894 | S. cerevisiae deletion strains, locus YNL307C, strain MCK1, stronger effect = lower value 0.676 | S. cerevisiae deletion strains, locus YNR052C, strain pop2, stronger effect = lower value 0.882 | S. cerevisiae deletion strains, locus YOL006C, strain TOP1, stronger effect = lower value 0.396 | S. cerevisiae deletion strains, locus YOL147C, strain pex11, stronger effect = lower value 0.904 | S. cerevisiae deletion strains, locus YOR069W, strain VPS5, stronger effect = lower value 0.909 | S. cerevisiae deletion strains, locus YOR144C, strain elg1, stronger effect = lower value 0.924 | S. cerevisiae deletion strains, locus YOR184W, strain ser1, stronger effect = lower value 0.622 | S. cerevisiae deletion strains, locus YPL055C, strain LGE1, stronger effect = lower value 0.752 | S. cerevisiae deletion strains, locus YPR163C, strain tif3, stronger effect = lower value 0.853 | S. cerevisiae deletion strains, locus YPR167C, strain met16, stronger effect = lower value 0.901 | S. cerevisiae deletion strains, strain wtn01, stronger effect = lower value 0.887 | S. cerevisiae strains, strain wild type, stronger effect = lower value 0.884
inactive: S. cerevisiae deletion strains, locus YBR229C, strain ROT2, stronger effect = lower value 0.966 | S. cerevisiae deletion strains, locus YCL029C, strain bik1, stronger effect = lower value 0.945 | S. cerevisiae deletion strains, locus YDL185W, strain tfp1, stronger effect = lower value 0.951 | S. cerevisiae deletion strains, locus YDR388W, stronger effect = lower value 0.929 | S. cerevisiae deletion strains, locus YER110C, stronger effect = lower value 0.932 | S. cerevisiae deletion strains, locus YGL078C, strain dbp3, stronger effect = lower value 0.939 | S. cerevisiae deletion strains, locus YHR079C, strain IRE1 (second series), stronger effect = lower value 0.943 | S. cerevisiae deletion strains, locus YHR079C, strain IRE1, stronger effect = lower value 0.925 | S. cerevisiae deletion strains, locus YHR094C, strain hxt1, stronger effect = lower value 0.977 | S. cerevisiae deletion strains, locus YIL073C, strain SPO22, stronger effect = lower value 0.862 | S. cerevisiae deletion strains, locus YIL125W, strain kgd1, stronger effect = lower value 0.975 | S. cerevisiae deletion strains, locus YIR030C, strain dcg1, stronger effect = lower value 0.928 | S. cerevisiae deletion strains, locus YJL134W, strain LCB3, stronger effect = lower value 0.951 | S. cerevisiae deletion strains, locus YJL168C, strain set2, stronger effect = lower value 0.97 | S. cerevisiae deletion strains, locus YJR066W, strain TOR1, stronger effect = lower value 0.867 | S. cerevisiae deletion strains, locus YJR075W, strain HOC1, stronger effect = lower value 0.89 | S. cerevisiae deletion strains, locus YKL009W, strain mrt4, stronger effect = lower value 0.901 | S. cerevisiae deletion strains, locus YKL068W, stronger effect = lower value 0.975 | S. cerevisiae deletion strains, locus YKL085W, strain MDH1 (second series), stronger effect = lower value 0.974 | S. cerevisiae deletion strains, locus YKL085W, strain MDH1, stronger effect = lower value 0.974 | S. cerevisiae deletion strains, locus YKL190W, strain CNB1, stronger effect = lower value 0.923 | S. cerevisiae deletion strains, locus YLR039C, strain RIC1, stronger effect = lower value 0.906 | S. cerevisiae deletion strains, locus YLR102C, strain apc9, stronger effect = lower value 0.95 | S. cerevisiae deletion strains, locus YLR113W, strain HOG1, stronger effect = lower value 0.931 | S. cerevisiae deletion strains, locus YLR262C, strain YPT6, stronger effect = lower value 0.901 | S. cerevisiae deletion strains, locus YML016C, strain PPZ1, stronger effect = lower value 0.947 | S. cerevisiae deletion strains, locus YML124C, strain tub3, stronger effect = lower value 0.941 | S. cerevisiae deletion strains, locus YMR307W, strain GAS1, stronger effect = lower value 0.658 | S. cerevisiae deletion strains, locus YNL183C, strain NPR1, stronger effect = lower value 0.916 | S. cerevisiae deletion strains, locus YNL250W, strain rad50, stronger effect = lower value 0.969 | S. cerevisiae deletion strains, locus YNL271C, strain bni1, stronger effect = lower value 0.921 | S. cerevisiae deletion strains, locus YNL322C, strain KRE1, stronger effect = lower value 0.95 | S. cerevisiae deletion strains, locus YOL012C, strain htz1 0.856 | S. cerevisiae deletion strains, locus YOR061W, strain CKA2, stronger effect = lower value 0.942 | S. cerevisiae deletion strains, locus YOR136W, strain idh2, stronger effect = lower value 0.95 | S. cerevisiae deletion strains, locus YOR231W, strain MKK1, stronger effect = lower value 0.921 | S. cerevisiae deletion strains, locus YOR316C, strain cot1, stronger effect = lower value 0.953 | S. cerevisiae deletion strains, locus YPL256C, strain CLN2, stronger effect = lower value 0.932 | S. cerevisiae deletion strains, locus YPR119W, strain clb2, stronger effect = lower value 0.936 | S. cerevisiae deletion strains, locus YPR141C, strain kar3, stronger effect = lower value 0.978
